Experimental data: PubChem BioAssay AID942 (National Center for Advancing Translational Sciences (NCATS), 2007)
Inconclusive results are not listed. Activity calls are given as the source filed them. The call rests on the fitted dose curve.

Assay: Confirmation Concentration-Response Assay for Anthrax Lethal Toxin Internalization
Conditions: FRET ratio (460/530 nm); series mostly up to 46.1 µM

SMILES	Potency
O=C(Nc1c(Cl)cc([N+](=O)[O-])cc1Cl)c1cc(Cl)cc(Cl)c1O	10 µM (active)
COc1ccc2c(c1OC)C(=O)OC2c1ccc(O)cc1 (stereo unspecified)	inactive
COc1cc([C@@H]2c3cc4c(cc3[C@H](O)[C@H]3COC(=O)[C@H]23)OCO4)cc(OC)c1OC	0.794 µM (active)
O=C(Nc1ccc([N+](=O)[O-])cc1Cl)c1cc(Cl)cc(Cl)c1O	3.98 µM (active)
Cc1ccc2oc(=O)c3cnn(CC(=O)N4CCN(c5ccccc5)CC4)c3c2c1	5.01 µM (active)
Cc1ccc2c(c1)-c1c(cnn1CC(=O)Nc1ccccc1N1CCN(C)CC1)CO2	3.98 µM (active)
O=C(Nc1ccc([N+](=O)[O-])cc1Cl)c1cc(Br)ccc1O	0.794 µM (active)
Cc1ccc2oc(=O)c3cnn(CC(=O)Nc4ccccc4N4CCN(C)CC4)c3c2c1	2 µM (active)
Nc1ccc(NC(=O)c2cc(Cl)ccc2O)c(Cl)c1	inactive
COc1cc2c(O)c3c(c(-c4ccc5c(c4)OCO5)c2cc1OC)C(=O)OC3	0.0501 µM (active)
COc1ccc(C2C3=C(COC3=O)Oc3cc4c(cc32)OCO4)cc1OC (stereo unspecified)	inactive
O=C(Nc1ccc([N+](=O)[O-])cc1Cl)c1ccccc1O	6.31 µM (active)
COc1ccc(Cl)cc1C(=O)Nc1ccc([N+](=O)[O-])cc1Cl	inactive
COc1cc([C@@H]2c3cc4c(cc3[C@H](OC(C)=O)[C@H]3COC(=O)[C@H]23)OCO4)cc(OC)c1OC	0.794 µM (active)
COc1ccc2c(c1OC)C(=O)OC2CC(=O)c1ccc2c(c1)OCO2 (stereo unspecified)	inactive
COc1cc2c(OC(C)=O)c3c(c(-c4ccc5c(c4)OCO5)c2cc1OC)C(=O)OC3	0.0398 µM (active)
